MCF10A rereplic = A quantitative high throughput screen for small molecules that induce DNA re-replication in MCF 10a normal breast cells; MCF 10A DNA re-replication, Hoechst nuclear intensity, 48 h; Potency, µM (titrated, usually from 46.1 µM), for inactives: at the highest dose activity, positive = re-replication, actives largely listed as activators; 350,000 tested, 2.9% active; note: % of control where 0% means no effect; nearly all actives have a fitted effect of over 50% in size
KB-3-1 tox = qHTS assay for MDR1-selective chemotherapeutics: Primary screen using the parental adenocarcinoma cell KB-3-1; KB-3-1 viability, CellTiter-Glo ATP luminescence, 72 h; Potency, µM (doses to about 46.1 µM), hits mostly cytotoxic; 400,000 tested, 1.4% active; note: % is set by controls: 0 for no effect and ±100 for the full control effect; nearly all actives have a fitted effect of over 60% in size
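72 h, 37 °C compound treatment of KB-3-1 parental cells; CellTiter-Glo added, 10 min, luminescence read. Data corrected against DMSO-only plates and normalized before curve fitting.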
KB-V1 MDR tox = qHTS assay for MDR1-selective chemotherapeutics: Primary screen using the drug-selected MDR subline cells KB-V1 | 400,000 tested, 3.4% active | AID 1347076, 2019 | Potency, µM (titrated, usually from 46.1 µM), hits mostly cytotoxic | KB-V1 MDR cells viability, CellTiter-Glo, 72 h; note: % is set by controls: 0 for no effect and ±100 for the full control effect; nearly all actives have a fitted effect of over 60% in size
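Compound-treated KB-V1 multidrug-resistant cells, 72 h, 37 degrees C; viability by CellTiter-Glo. Fitted qHTS curves give the values.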
SW480 rerep = A quantitative high throughput screen for small molecules that induce DNA re-replication in SW480 colon adenocarcinoma cells. AID 624297, 2012. Potency, µM (highest dose often 46.1 µM), for the others: at the top dose re-replication activation, most hits filed as activators. SW480 DNA re-replication, Hoechst DNA content imaging, 48 h. 340,000 tested, 1.8% active; note: % of control where 0% means no effect; nearly all actives have a fitted effect of over 55% in size
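DNA re-replication was detected as more nuclei of elevated Hoechst intensity after 48 hr exposure to compound (23 nL pinned per well of 250 cells).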
RGS4 inhibitor = Inhibitors of Regulator of G Protein Signaling (RGS) 4: qHTS; Regulator of G-protein signaling 4 (Homo sapiens), P49798; Transcreener GDP fluorescence polarization, RGS4-accelerated GTP hydrolysis; Potency, µM (doses to about 114 µM), without a hit: at the highest dose activity change, negative = inhibition, most hits filed as inhibitors; 390,000 tested, 0.039% active; note: % is set by controls: 0 for no effect and ±100 for the full control effect; nearly all actives have a fitted effect of over 75% in size
Target sequence (P49798 whole entry, looked up): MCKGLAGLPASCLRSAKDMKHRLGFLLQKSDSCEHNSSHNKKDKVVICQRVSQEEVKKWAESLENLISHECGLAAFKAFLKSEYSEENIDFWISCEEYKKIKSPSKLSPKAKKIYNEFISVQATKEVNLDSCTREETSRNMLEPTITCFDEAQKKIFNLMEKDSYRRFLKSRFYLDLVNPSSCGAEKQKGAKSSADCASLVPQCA
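MLSMR compounds (23 nl, pin-transferred) preincubated 10 min at room temperature with a 500nM (2x) first reagent, then RGS4 at 900nM (2x) plus Transcreener GDP mix added; fluorescence polarization (620/688 nm) read before and after 90 min at 30 °C.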
PTAP TSG101 blk = qHTS Assay for Iinhibitors of HIV-1 Budding by Blocking the Interaction of PTAP/TSG101. Tumor susceptibility gene 101 protein (Homo sapiens), Q99816. Fluorescence polarization, FITC-PTAP peptide / Tsg101 binding. Potency, µM (titrated, usually from 115 µM), inactives show at the highest dose activity change, negative = inhibition, most hits filed as inhibitors. 340,000 tested, under 10 active. AID 493005, 2010; active = well fitted inhibition curve with a large enough effect in the main read-out, with a control signal flat, not every such curve was filed as active; inconclusive = small, poorly fitted or top-dose-only effect, or effect the other way, or a change in a side signal; inactive = no such curve, though single readings can be large or run the other way; note: % of control where 0% means no effect
Target sequence (Q99816 whole entry, looked up): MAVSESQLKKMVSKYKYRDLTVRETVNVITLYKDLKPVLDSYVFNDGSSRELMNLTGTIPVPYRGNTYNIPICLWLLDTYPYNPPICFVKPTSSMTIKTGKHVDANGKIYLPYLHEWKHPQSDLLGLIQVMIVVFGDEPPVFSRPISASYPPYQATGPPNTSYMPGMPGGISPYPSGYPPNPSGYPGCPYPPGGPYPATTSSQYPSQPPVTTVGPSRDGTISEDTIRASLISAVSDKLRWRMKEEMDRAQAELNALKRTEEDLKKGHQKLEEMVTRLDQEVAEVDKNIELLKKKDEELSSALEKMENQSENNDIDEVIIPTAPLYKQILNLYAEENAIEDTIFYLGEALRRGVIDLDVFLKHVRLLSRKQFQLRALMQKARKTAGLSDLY
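Fluorescence anisotropy tracks displacement of a FITC-tagged PTAP peptide (50 nM) from the Tsg101 binding domain (10 uM), following a 20 min room-temperature incubation at pH 7.5.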
The depositor's hits bear a star; i = inactive; ? = inconclusive; . = no result shown; [ ] = remark or other dose. Sampled rows, rich in hits. Any-hit rate of the full collection: about 6.6%. Unless noted, calls come from the whole dose curve; as a rule, active = well fitted curve in the direction sought with a large enough effect; inconclusive = small, poorly fitted or top-dose-only effect, or another doubt; inactive = no such curve, though single readings can be large; an effect the other way counts as inactive or inconclusive. Potency is the fitted concentration of half-maximal effect.

SMILES | MCF10A rereplic | KB-3-1 tox | KB-V1 MDR tox | SW480 rerep | RGS4 inhibitor | PTAP TSG101 blk
CCOc1ccc(C(=O)OCC(=O)Nc2cccnc2Cl)cc1OCC | -2% | i | 18µM* | -7% | -20% | -3%
COc1ccccc1NC(=O)Cn1c(=O)c(CNc2ccccc2)cc2cc(OC)c(OC)cc21 | . | . | . | . | -5% | .
CCN(CC)c1ccc2nc3ccccc3[n+](CC)c2c1 | 12µM* | 3.7µM* | 9.2µM* | 3.7µM* | -97%[56.9 µM] | -1%
CN(C)C(=S)N=c1ssc(=S)n1Cc1cccnc1 | 12µM* | ? | ? | 18µM* | ? | -2%
CC(=O)N/N=C(\C)c1ccc2c(c1)OCCO2 | -4% | ? | 23µM* | -7% | -6% | 0%
O=C(O)c1ccc(-n2c(/C=C/c3ccccc3)nc3ccccc3c2=O)cc1 | -3% | i | i | -5% | -23% | -7%
O=C1CCNc2cc3ccccc3cc21 | -2% | 23µM* | ? | ? | -39% | -8%
Cc1ccc(CN(Cc2cccn2-c2nnc(N3CCCC3=O)s2)C(=O)Nc2ccccc2Cl)cc1 | . | i | i | . | 15% | .
CC(=O)ON(C(C)=O)c1ccc(/C=C2\C=Cc3ccccc32)cc1 | . | i | i | . | . | .
COc1ccc(NC(=O)c2sc3ncnc(N4CCN(c5ccccn5)CC4)c3c2C)cc1Cl | ? | ? | i | ? | 2% | -1%
CCc1ccc(NC(=O)CN(c2ccccc2)S(=O)(=O)N(C)C)cc1 | -1% | i | i | 1% | -3% | 0%
CC(C)OCCCNC(=O)c1ccncc1 | 29% | i | i | -7% | 25% | .
O=C(CSc1nccn1Cc1ccc(F)cc1)Nc1ccc2c(c1)OCCO2 | . | . | . | . | 16% | .
COc1cc(/C=C/c2cc(C(F)(F)F)[nH]c(=O)n2)cc(OC)c1OC | ? | ? | i | 21µM* | -19% | -3%
Cc1ccc(NNC(=O)C(=O)N2CCCCC2)cc1 | 6.5µM* | i | i | 20% | -1% | 2%
Cc1ccc(OCc2ccc(C(=O)NN)o2)c([N+](=O)[O-])c1 | -3% | i | i | ? | 6% | 1%
Cc1cc(C)nc(NC(=O)/C=C/c2ccccc2Cl)c1 | -23% | i | ? | -2% | -13% | -1%
CC(NC(=O)c1ccc(N2Cc3ccccc3Oc3ncccc32)s1)c1ccccc1 (configuration not stated) | . | i | i | . | -24% | .
CC(/C=N/NC(=O)c1cc(-c2ccncc2)nc2ccccc12)=C\c1ccco1 | ? | ? | 1.5µM* | 0.92µM* | ? | .
COc1ccc(OC)c(NC(=O)c2c(NCc3ccc(C)o3)sc3c2CCC(C)C3)c1 (configuration not stated) | . | i | i | . | ? | .
O=CNc1ccc2c(c1)Cc1cccc(NC=O)c1-2 | -2% | ? | 6.5µM* | 1% | -6% | 0%
CCOC(=O)C1=C(N)n2c(s/c(=C\c3ccco3)c2=O)=C(C(=O)OCC)C1c1ccco1 (configuration not stated) | 5.8µM* | 16µM* | 4.6µM* | ? | ? | -7%
C/C(=N\NC(=O)c1c(Br)c(C)nn1C)c1ccc(NC(=O)C(C)Oc2ccc(Cl)cc2C)cc1 (configuration not stated) | 16µM* | i | i | 9% | 13% | 0%
CC(=O)NC(C)c1cc(Cl)c2ccccc2c1O (configuration not stated) | 16% | i | i | -4% | -2% | .
O=C1NCCc2c1[nH]c1ccc([N+](=O)[O-])cc21 | 1% | 1.6µM* | 0.92µM* | 10% | -2% | -2%
SMILES | MCF10A rereplic | KB-3-1 tox | KB-V1 MDR tox | SW480 rerep | RGS4 inhibitor | PTAP TSG101 blk
CCc1ccc(CNC(=O)c2cnc3sc(N(CC)CC)nn3c2=O)cc1 | . | . | . | . | 15% | .
Cc1nn(-c2ccccc2)c2sc(C(=O)N3CCc4ccccc4C3)cc12 | -4% | i | 18µM* | 0% | -2% | -3%
CN(c1ccccc1)S(=O)(=O)c1cccc(NC(=O)CSc2nncn2C)c1 | -5% | i | i | -8% | -34% | 1%
O=C(CN1CCN(C(=O)CNC(=O)c2ccc3c(c2)OCO3)CC1)Nc1ccccc1Cl | -1% | i | i | 0% | -30% | 1%
Nc1ncnc(N2CCOCC2)c1N | 1% | i | i | 21µM* | 5% | 0%
CCc1ccc2[nH]c3nc(C)cc(C)c3c(=O)c2c1 | ? | i | 6.5µM* | 8% | -22% | 1%
CCOC(=O)N1CCN(/[N+]([O-])=N/Oc2ccc([N+](=O)[O-])cc2[N+](=O)[O-])CC1C (configuration not stated) | . | . | . | . | -21% | .
Cc1cc(N2CCOCC2)nc(N2CCOCC2)c1C#N | . | ? | 7.3µM* | . | . | .
CCCSc1nc2sc3c(c2c(=O)n1-c1ccc(C)c(Cl)c1)CCN(C(C)=O)C3 | . | i | i | . | -53% | .
CN(C)C=Nc1ncc2c([nH]c3ccccc32)c1C#N | 29% | ? | 7.3µM* | 15% | -17% | 3%
CCOc1cc(/C=N\Nc2ccc([N+](=O)[O-])cc2)ccc1OCC(=O)Nc1ccc(C)c(C)c1 | 16µM* | i | i | ? | -16% | ?
COc1ccc(CCNC(=O)c2ccc(CSc3ccc(Cl)cc3)o2)cc1OC | . | . | i | . | . | .
CCC(C)C(N)C(=O)O (configuration not stated) | -1% | . | . | -1% | . | .
CCCCNC(=O)CNC(=S)N(Cc1cc(OC)c(OC)c(OC)c1)C1CCCC1 | 6% | i | i | -3% | 7% | 1%
COC(=O)c1ccc(CSc2nc3sc(C(=O)O)c(C)c3c(=O)[nH]2)cc1 | -1% | i | i | 0% | -16% | -6%
COc1ccc(N2CCN(CC(O)COc3ccc(C(C)C)c(C)c3)CC2)cc1 (configuration not stated) | . | ? | ? | . | 10% | .
O=C(c1ccccc1F)N1CCN(Cc2nc3sc4c(c3c(=O)[nH]2)CCCC4)CC1 | 10% | i | ? | 4% | 23% | -2%
S=c1nc[nH]c2n[nH]nc12 | . | i | i | . | . | .

Screening results from PubChem BioAssay.
